Assay results as given in PubChem BioAssay.
For some assays here: Potency and affinity values are given separately. Active and inactive are the calls of the source. Unless noted, no rule for the calls is given here.

Tests used:
[1] = antimalarial activity against Dd2 strain (AID 2302;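 active = growth inhibition above 50% at the single 2 µM test dose, taken to imply half-maximal potency below 2 µM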;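 also: 0% = DMSO untreated growth and 100% = chloroquine plus artemisinin killed control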); conditions: P. falciparum Dd2 in RBCs, LDH growth readout, 72 h; at 2 µM; hits give high values
[2] = HepG2 cytotoxicity, primary screen, cytotoxicity control for P. falciparum antimalarial project, cell-based, ATP luminescence (AID 2303;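 active = inhibition above 50%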;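 also: 0% = DMSO wells and 100% = digitonin-killed cells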); conditions: HepG2 viability, 24-48 h, at 10 µM, hits give high values
[3] = biological target: L-lactate dehydrogenase (Plasmodium falciparum (isolate CDC / Honduras)) (UniProt Q27743); experiment: PfLDH activity inhibition – cell lysate, 3D7 strain, counter-screen for P. falciparum growth inhibition project (AID 2304);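 also: 0% = vehicle and 100% = reference inhibitor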; conditions: P. falciparum 3D7 crude extract, LDH APAD/NBT absorbance; at 2 µM; hits give high values
[4] = inhibition of 3D7 malaria parasite growth – strain 3D7 (AID 2306);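 also: 0% = DMSO wells and 100% = chloroquine plus artemisinin control wells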; conditions: P. falciparum 3D7 erythrocytic growth, LDH absorbance, 72 h; at 2 µM; hits give high values
[5] = biological target: Calcium-dependent protein kinase 1 (Plasmodium falciparum (isolate 3D7)) (UniProt P62344); experiment: PfCDPK1 kinase inhibitors, biochemical, TCAMS library (AID 1159585; cut-off not given, nearly all actives have IC50 up to about 0.98 µM;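 also: inhibitors leave more ATP so luminescence rises with inhibition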); conditions: recombinant PfCDPK1, Kinase-Glo ATP depletion luminescence
[6] = biological target: Plasmodium falciparum protein kinase 6 (PK6, PF3D7_1337100) (UniProt Q8IDW1); experiment: PfPK6 kinase inhibitors, biochemical, TCAMS library (AID 1159586); conditions: recombinant PfPK6, Kinase-Glo ATP depletion luminescence
[7] = biological target: Protein kinase 7 (PK7), Plasmodium falciparum 3D7 (PF3D7_0213400) (UniProt Q7YTF7); experiment: inhibition of Plasmodium PK7 catalytic activity – biochemical, TCAMS antimalarial set, Kinase-Glo luminescence (AID 1159587); conditions: recombinant PfPK7, Kinase-Glo ATP depletion luminescence
[8] = biological target: Calcium-dependent protein kinase 4 (Plasmodium falciparum (isolate 3D7)) (UniProt Q8IBS5); experiment: PfCDPK4 kinase inhibitors, biochemical, TCAMS library (AID 1159588; cut-off not given, nearly all actives have IC50 up to about 0.91 µM); conditions: recombinant PfCDPK4, Kinase-Glo ATP depletion luminescence
Chain of Calcium-dependent protein kinase 4 (Plasmodium falciparum (isolate 3D7)) (Q8IBS5 whole entry, looked up): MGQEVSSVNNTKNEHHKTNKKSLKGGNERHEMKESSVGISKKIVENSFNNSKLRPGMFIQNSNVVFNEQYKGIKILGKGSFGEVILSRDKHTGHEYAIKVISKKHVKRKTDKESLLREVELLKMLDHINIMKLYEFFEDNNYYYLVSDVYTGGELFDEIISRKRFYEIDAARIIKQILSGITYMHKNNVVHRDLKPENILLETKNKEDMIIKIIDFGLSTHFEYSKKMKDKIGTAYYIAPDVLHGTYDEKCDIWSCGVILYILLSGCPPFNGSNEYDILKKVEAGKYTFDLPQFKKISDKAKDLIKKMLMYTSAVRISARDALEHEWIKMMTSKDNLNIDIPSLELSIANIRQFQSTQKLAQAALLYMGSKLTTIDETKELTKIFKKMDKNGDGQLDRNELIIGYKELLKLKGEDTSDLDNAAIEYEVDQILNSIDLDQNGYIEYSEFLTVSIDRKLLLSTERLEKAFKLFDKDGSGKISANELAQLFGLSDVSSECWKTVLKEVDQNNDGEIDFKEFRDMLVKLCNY

Chain of Calcium-dependent protein kinase 1 (Plasmodium falciparum (isolate 3D7)) (P62344 whole entry, looked up): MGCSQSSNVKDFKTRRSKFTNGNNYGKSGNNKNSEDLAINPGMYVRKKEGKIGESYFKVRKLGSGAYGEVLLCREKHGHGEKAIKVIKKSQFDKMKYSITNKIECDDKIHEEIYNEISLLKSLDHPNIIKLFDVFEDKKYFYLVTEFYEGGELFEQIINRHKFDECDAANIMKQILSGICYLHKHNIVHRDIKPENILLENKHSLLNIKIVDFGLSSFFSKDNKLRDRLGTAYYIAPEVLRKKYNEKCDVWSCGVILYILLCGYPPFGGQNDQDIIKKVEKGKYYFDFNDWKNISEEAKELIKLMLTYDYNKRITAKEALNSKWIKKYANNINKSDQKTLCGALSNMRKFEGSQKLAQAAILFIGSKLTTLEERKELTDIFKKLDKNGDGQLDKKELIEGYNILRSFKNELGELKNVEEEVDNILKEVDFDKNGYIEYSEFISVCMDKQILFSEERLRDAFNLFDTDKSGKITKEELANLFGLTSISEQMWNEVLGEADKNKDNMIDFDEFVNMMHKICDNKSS
Chain of Plasmodium falciparum protein kinase 6 (PK6, PF3D7_1337100) (Q8IDW1 1-305): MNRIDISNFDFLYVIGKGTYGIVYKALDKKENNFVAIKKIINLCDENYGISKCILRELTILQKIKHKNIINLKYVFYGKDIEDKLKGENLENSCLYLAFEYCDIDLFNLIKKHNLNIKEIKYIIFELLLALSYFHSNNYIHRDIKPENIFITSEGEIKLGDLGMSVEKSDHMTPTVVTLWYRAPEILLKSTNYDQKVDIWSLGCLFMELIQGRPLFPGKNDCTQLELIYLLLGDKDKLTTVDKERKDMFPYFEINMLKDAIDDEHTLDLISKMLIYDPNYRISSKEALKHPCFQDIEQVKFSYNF
Chain of L-lactate dehydrogenase (Plasmodium falciparum (isolate CDC / Honduras)) (Q27743 whole entry, looked up): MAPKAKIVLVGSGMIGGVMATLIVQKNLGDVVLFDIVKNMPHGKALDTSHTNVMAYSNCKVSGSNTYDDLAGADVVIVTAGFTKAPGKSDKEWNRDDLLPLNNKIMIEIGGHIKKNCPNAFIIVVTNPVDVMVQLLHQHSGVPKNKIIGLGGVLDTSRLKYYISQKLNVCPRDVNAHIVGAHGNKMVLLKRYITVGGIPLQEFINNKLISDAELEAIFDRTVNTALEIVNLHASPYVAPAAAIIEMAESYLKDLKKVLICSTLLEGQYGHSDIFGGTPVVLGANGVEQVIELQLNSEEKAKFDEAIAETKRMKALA
Chain of Protein kinase 7 (PK7), Plasmodium falciparum 3D7 (PF3D7_0213400) (Q7YTF7 1-343): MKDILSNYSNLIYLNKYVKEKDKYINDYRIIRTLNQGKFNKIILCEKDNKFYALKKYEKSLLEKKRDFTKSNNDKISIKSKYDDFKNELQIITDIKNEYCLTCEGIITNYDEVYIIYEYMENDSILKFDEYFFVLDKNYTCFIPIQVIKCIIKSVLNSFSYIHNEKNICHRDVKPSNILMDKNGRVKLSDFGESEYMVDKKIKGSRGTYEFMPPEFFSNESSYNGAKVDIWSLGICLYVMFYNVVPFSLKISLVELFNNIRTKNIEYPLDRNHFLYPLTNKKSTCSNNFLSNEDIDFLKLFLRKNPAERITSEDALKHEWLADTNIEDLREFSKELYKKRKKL

O=C(Nc1ccc(Cl)c(Cl)c1)N1CCc2cc3nccc(N4CCN5CCC[C@H]5C4)c3cc21
active: growth inhibition [1] 75% | growth inhibition [4] 100%
inactive: inhibition [2] 2% | inhibition [3] -7% | outcome [5] | outcome [6] | outcome [7] | outcome [8]

CN1CCCC(CN2CCN(Cc3cccc(-c4csc(-c5nc6ccccc6[nH]5)c4)c3)CC2)C1 (stereo not given)
inactive: inhibition [3] -4% | outcome [5] | outcome [6] | outcome [7] | outcome [8]
active: growth inhibition [1] 100% | inhibition [2] 65% | growth inhibition [4] 100%

COc1ccc2nccc(NN=Cc3cccc([N+](=O)[O-])c3)c2c1
active: growth inhibition [1] 98% | growth inhibition [4] 100%
inactive: inhibition [2] 4% | inhibition [3] -8% | outcome [5] | outcome [6] | outcome [7] | outcome [8]

CC(C)(C)c1cc(N=NC(=O)c2ccncc2)cc(C(C)(C)C)c1O
inactive: inhibition [2] 47% | inhibition [3] 1% | outcome [5] | outcome [6] | outcome [7] | outcome [8]
active: growth inhibition [1] 99% | growth inhibition [4] 99%

CN1CCN(c2nc(NCCNc3ccc([N+](=O)[O-])cc3)c3ccccc3n2)CC1
active: growth inhibition [4] 90%
inactive: growth inhibition [1] 25% | inhibition [2] 37% | inhibition [3] 6% | outcome [5] | outcome [6] | outcome [7] | outcome [8]

O=C(c1ccc(Cl)cc1)C1CCCN(C2CCN(CCc3ccccc3)CC2)C1 (stereo not given)
inactive: inhibition [2] 37% | inhibition [3] 1% | outcome [5] | outcome [6] | outcome [7] | outcome [8]
active: growth inhibition [1] 51% | growth inhibition [4] 96%

N#Cc1ccc(N(CCOc2ccc(Cl)c(F)c2)Cc2ccccc2C(F)(F)F)cc1C(F)(F)F
inactive: growth inhibition [1] 43% | inhibition [2] 17% | inhibition [3] -2% | outcome [5] | outcome [6] | outcome [7] | outcome [8]
active: growth inhibition [4] 101%

Cc1ccc2nc(-c3ccc(C=CC(=O)NCc4ccc(Cl)c(Cl)c4)cc3)[nH]c2c1
inactive: growth inhibition [1] 18% | inhibition [2] 5% | inhibition [3] -5% | outcome [5] | outcome [6] | outcome [7] | outcome [8]
active: growth inhibition [4] 96%

CCCCCC(C)N=C(Nc1ccc(C#N)cc1O)Nc1cccc(Cl)c1Cl (stereo not given)
active: growth inhibition [1] 98% | growth inhibition [4] 100%
inactive: inhibition [2] 28% | inhibition [3] -5% | outcome [5] | outcome [6] | outcome [7] | outcome [8]

COc1cc(NC(=O)N2CCc3cc(OC)c(OCCN4CCCCC4)cc32)cc(C(F)(F)F)c1
active: growth inhibition [4] 93%
inactive: growth inhibition [1] 10% | inhibition [2] 9% | inhibition [3] -3% | outcome [5] | outcome [6] | outcome [7] | outcome [8]

CC(CN1CCN(C)CC1)C(=O)Nc1ccc(-c2cccc(-c3nc4ccc(F)cc4[nH]3)c2)cc1 (stereo not given)
active: growth inhibition [1] 99% | growth inhibition [4] 100%
inactive: inhibition [2] 8% | inhibition [3] 0% | outcome [5] | outcome [6] | outcome [7] | outcome [8]

CCn1cc(-c2cc(C(=O)Nc3ccc(OC)cc3C)c3ccccc3n2)c(C)n1
active: growth inhibition [1] 100% | growth inhibition [4] 97%
inactive: inhibition [2] -5% | inhibition [3] 2% | outcome [5] | outcome [6] | outcome [7] | outcome [8]

COc1ccc2ncc(C#N)c(CCN3CCC(NCc4ccc5c(n4)NC(=O)CS5)CC3)c2n1
active: growth inhibition [4] 89%
inactive: growth inhibition [1] 17% | inhibition [2] 9% | inhibition [3] -1% | outcome [5] | outcome [6] | outcome [7] | outcome [8]

C#CCN(Cc1cc2c(=O)[nH]c(N)nc2cc1C)c1ccc(C(=O)N[C@@H](CCC(=O)O)C(=O)O)cc1
inactive: inhibition [2] 28% | inhibition [3] -1% | outcome [5] | outcome [6] | outcome [7] | outcome [8]
active: growth inhibition [1] 74% | growth inhibition [4] 92%

Cc1cc(N[C@@H](CC(C)C)C(=O)NCc2cccs2)nc(NCCc2cccs2)n1
inactive: growth inhibition [1] 13% | inhibition [2] -3% | inhibition [3] -4% | outcome [5] | outcome [6] | outcome [7] | outcome [8]
active: growth inhibition [4] 92%

O=c1cc(NCCCNCc2cc3c(Cl)cc(Cl)cc3[nH]2)[nH]c2ccccc12
active: growth inhibition [4] 101%
inactive: growth inhibition [1] -2% | inhibition [2] -10% | inhibition [3] -3% | outcome [5] | outcome [6] | outcome [7] | outcome [8]

CCn1ccc2c(N3CCCCS3(=O)=O)cc(C(=O)N[C@@H](Cc3ccccc3)[C@H](O)CNC3CCCCC3)cc21
active: growth inhibition [1] 98% | growth inhibition [4] 98%
inactive: inhibition [2] 1% | inhibition [3] 1% | outcome [5] | outcome [6] | outcome [7] | outcome [8]

Cc1[nH]c(C)c(-c2cc3ccccc3o2)c(=O)c1Cl
inactive: growth inhibition [1] 13% | inhibition [2] 1% | inhibition [3] -2% | outcome [5] | outcome [6] | outcome [7] | outcome [8]
active: growth inhibition [4] 92%

Cc1ccc(CNC(=O)c2cc3c(=O)n4ccccc4nc3n(CCCN3CCOCC3)c2=N)cc1
inactive: growth inhibition [1] 5% | inhibition [2] 21% | inhibition [3] -3% | outcome [5] | outcome [6] | outcome [7] | outcome [8]
active: growth inhibition [4] 92%

CC(C)CN(c1nc(C(=O)NNC(=O)[C@H](CC2CC2)NC(=O)c2cc3cc(OCCN(C)C)ccc3o2)cs1)C1CC1
inactive: inhibition [2] -5% | inhibition [3] -4% | outcome [5] | outcome [6] | outcome [7] | outcome [8]
active: growth inhibition [1] 97% | growth inhibition [4] 87%

CC1(C)CCNc2cc(NC(=O)c3ccc(-c4ncccc4C(F)(F)F)cc3)ccc21
inactive: inhibition [2] 7% | inhibition [3] -3% | outcome [5] | outcome [6] | outcome [7] | outcome [8]
active: growth inhibition [1] 86% | growth inhibition [4] 97%

Cc1ccccc1C1CCN(C2CCC(NC(=O)C3=Cc4ccccc4OC3)CC2)CC1 (stereo not given)
inactive: growth inhibition [1] 15% | inhibition [2] 26% | inhibition [3] -4% | outcome [5] | outcome [6] | outcome [7] | outcome [8]
active: growth inhibition [4] 91%

O[C@@H](c1ccccc1)[C@@H]1CN(CCc2ccccc2)CC[C@@]1(O)c1ccccc1
inactive: inhibition [2] -2% | inhibition [3] -2% | outcome [5] | outcome [6] | outcome [7] | outcome [8]
active: growth inhibition [1] 92% | growth inhibition [4] 97%

COc1ccc(CNCc2ccccc2)cc1-c1cccc(S(=O)(=O)NCCN2CCCC2)c1
active: growth inhibition [4] 98%
inactive: growth inhibition [1] 36% | inhibition [2] 37% | inhibition [3] -8% | outcome [5] | outcome [6] | outcome [7] | outcome [8]

COc1ccc2ncc(F)c(CCN3CCC(NCc4cc(Br)c5c(c4)OCCO5)CC3)c2n1
inactive: inhibition [2] 26% | inhibition [3] -2% | outcome [5] | outcome [6] | outcome [7] | outcome [8]
active: growth inhibition [1] 94% | growth inhibition [4] 100%

CCC(C)(C)c1ccc(OCC(O)CN2CCCCC2)c(C(C)(C)CC)c1 (stereo not given)
active: growth inhibition [4] 91%
inactive: growth inhibition [1] 26% | inhibition [2] 14% | inhibition [3] -9% | outcome [5] | outcome [6] | outcome [7] | outcome [8]

CN(C)S(=O)(=O)c1ccc(Nc2nc(NCCC3C=NC=N3)nc3cc[nH]c(=O)c23)cc1 (stereo not given)
active: growth inhibition [1] 63% | growth inhibition [4] 96%
inactive: inhibition [2] 8% | inhibition [3] 2% | outcome [5] | outcome [6] | outcome [7] | outcome [8]

CCN(CC)c1ccccc1CNC(=O)c1cc(Cl)c(N)cc1OC
inactive: inhibition [2] 6% | inhibition [3] -1% | outcome [5] | outcome [6] | outcome [7] | outcome [8]
active: growth inhibition [1] 94% | growth inhibition [4] 97%

CC(C)(NCc1ccc(OC(F)(F)F)cc1)c1nc(-c2ccc(Cl)c(O)c2)c(-c2ccncc2)[nH]1
active: inhibition [2] 65% | growth inhibition [4] 94%
inactive: growth inhibition [1] 32% | inhibition [3] -8% | outcome [5] | outcome [6] | outcome [7] | outcome [8]

CN(Cc1cccc(F)c1)C1CCN(c2cc(NC(=O)c3ccc(F)cc3)ccn2)C1 (stereo not given)
active: growth inhibition [4] 83%
inactive: growth inhibition [1] 14% | inhibition [2] 7% | inhibition [3] -3% | outcome [5] | outcome [6] | outcome [7] | outcome [8]

N#Cc1ccc(N2CCN(Cc3cccc(-c4ccc(-c5nc6ccc(C(F)(F)F)cc6[nH]5)s4)c3)CC2)nc1
active: growth inhibition [1] 52% | growth inhibition [4] 96%
inactive: inhibition [2] 31% | inhibition [3] -4% | outcome [5] | outcome [6] | outcome [7] | outcome [8]

c1ccc(CCNCc2ccc(-c3ccc(CNc4ccc5ncccc5c4)cc3)cc2)cc1
active: growth inhibition [4] 96%
inactive: growth inhibition [1] 27% | inhibition [2] 36% | inhibition [3] -1% | outcome [5] | outcome [6] | outcome [7] | outcome [8]

O=C(Nc1cccc2ccccc12)N1CCc2cc3nccc(N4CCN5CCC[C@H]5C4)c3cc21
inactive: inhibition [2] 11% | inhibition [3] 0% | outcome [5] | outcome [6] | outcome [7] | outcome [8]
active: growth inhibition [1] 86% | growth inhibition [4] 99%

CC(=O)Nc1ccc(C(=O)N2CCN(c3ccnc4cc(Cl)ccc34)CC2)cc1
active: growth inhibition [4] 93%
inactive: growth inhibition [1] 43% | inhibition [2] 2% | inhibition [3] -5% | outcome [5] | outcome [6] | outcome [7] | outcome [8]

Cc1ccc(S(=O)Cc2ccc(Cl)cc2)cc1 (stereo not given)
active: growth inhibition [4] 98%
inactive: growth inhibition [1] 5% | inhibition [2] 8% | inhibition [3] -2% | outcome [5] | outcome [6] | outcome [7] | outcome [8]

CCC(CC)(Cc1ccccc1)NC(=O)[C@H](CC1CCCCC1)Nc1ccc(C#N)c2ccccc12
inactive: inhibition [2] 4% | inhibition [3] -5% | outcome [5] | outcome [6] | outcome [7] | outcome [8]
active: growth inhibition [1] 76% | growth inhibition [4] 95%

OCC1CCN(Cc2ccc(-c3ccc(-c4nc5ccccc5[nH]4)cc3)cc2)CC1
active: growth inhibition [1] 84% | growth inhibition [4] 100%
inactive: inhibition [2] 37% | inhibition [3] 1% | outcome [5] | outcome [6] | outcome [7] | outcome [8]

N#Cc1ccc2c(c1)CCN(CCC1CCC(NC(=O)/C=C/c3ccc(Cl)c(Cl)c3)CC1)CC2 (stereo not given)
inactive: inhibition [2] 31% | inhibition [3] -11% | outcome [5] | outcome [6] | outcome [7] | outcome [8]
active: growth inhibition [1] 51% | growth inhibition [4] 100%

Cc1cc(CN2CCC(C(=O)Nc3ccc(-c4nc5ccccc5[nH]4)cc3)CC2)oc1C
inactive: growth inhibition [1] 9% | inhibition [2] -7% | inhibition [3] -4% | outcome [5] | outcome [6] | outcome [7] | outcome [8]
active: growth inhibition [4] 95%

c1cncc(CCNCc2ccc(-c3ccc(-c4nc5ccccc5[nH]4)s3)cc2)c1
inactive: inhibition [2] 35% | inhibition [3] -3% | outcome [5] | outcome [6] | outcome [7] | outcome [8]
active: growth inhibition [1] 99% | growth inhibition [4] 101%
